# According to PubChem BioAssay (NCATS):
# Results filed as inconclusive are left out. Where a call stands in place of a potency, no number is given. Calls of active or inactive are those of the source. Unless noted, calls come from the whole dose curve; as a rule, active = well fitted curve in the direction sought with a large enough effect; inconclusive = small, poorly fitted or top-dose-only effect, or another doubt; inactive = no such curve, though single readings can be large; an effect the other way counts as inactive or inconclusive.
# How the values were obtained:
# [1] = Cytotoxicity counterscreen for inhibitors of SARS-CoV-2 cell entry (AID 1645845; calls by dose curve; note: nearly all actives have a fitted effect of over 50% in size)
# Summary of the method: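 Counterscreen run in the same HEK293-ACE2 line as the pseudotyped-particle entry assay, without particles. Viability after 48 h at 37 C was read as ATP luminescence, scaled between cell-containing and cell-free wells.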
# [2] = Primary qHTS to identify inhibitors of SARS-CoV-2 cell entry (AID 1645846; calls by dose curve; note: nearly all actives have a fitted effect of over 45% in size); settings: activity change, negative = inhibition: at 57.1 µM (top of the series) unless noted
# Summary of the method: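 Using luciferase-reporting pseudoviruses carrying Wuhan-Hu-1 spike, the screen tracks entry into stably ACE2-expressing cells over 48 hr. Activity is expressed relative to spike particles versus particles lacking any fusion protein.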
# CRL-7250 = normal cell line; test: qHTS assay to identify novel small-molecules to repurpose for Merkel cell carcinoma treatment (AID 1296009); settings: MCC and control cell lines, CellTiter-Glo viability, 72 h; series mostly up to 92 µM; note: nearly all actives have a fitted effect of over 60% in size
# Summary of the method: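 Dose-response viability screen; 72 hr exposure at 37 degree celsius; CellTiter-Glo added, 10 min room temperature, luminescence read; RLUs scaled between no-cell and DMSO wells.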
# [3] = Confirmatory qHTS to identify inhibitors of SARS-CoV-2 cell entry (AID 1645844; calls by dose curve; note: potency is the fitted concentration of half-maximal effect; nearly all actives have a fitted effect of over 45% in size)
# Summary of the method: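 HEK293-ACE2, overnight seeding; cpd 1 h, 37C/5% CO2; + SARS-CoV-2-S MLV PP (Wuhan-Hu-1, ΔC19); 48 h; Bright-Glo luminescence. Data normalised to S PP and bald PP wells.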
# [4] = qHTS Assay for Identifying Gametocytocidal Compounds (AID 743244);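 note: actives lower the fluorescent signal which means gametocytes are killed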; settings: P. falciparum 3D7 stage III-V gametocytes, alamarBlue, 72 h; max response: stronger effect = lower value
# Summary of the method: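 P. falciparum 3D7 stage III–V gametocytes (20,000 cells/well) were exposed to compounds for 72 h at 37 °C, 5% CO2. AlamarBlue was then added for 24 h; decreased resorufin fluorescence (Ex 525/Em 598 nm) indicated loss of viability.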
# [5] = P-glycoprotein substrates identified in KB-8-5-11 adenocarcinoma cell line, qHTS therapeutic library screen (AID 1346987); note: potency is the fitted concentration of half-maximal effect; nearly all actives have a fitted effect of over 65% in size
# Summary of the method: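 Compounds are pinned in dose-response onto KB-8-5-11 cells (500 cells/well, colchicine-free medium) and left 72 h at 37 degree C. CellTiter-Glo luminescence then yields AC50 values.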
# [6] = P-glycoprotein substrates identified in KB-3-1 adenocarcinoma cell line, qHTS therapeutic library screen (AID 1346986);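 note: potency is the fitted concentration of half-maximal effect; potency is for cytotoxicity meaning loss of cell viability; nearly all actives have a fitted effect of over 60% in size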
# Summary of the method: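 In 1536-well format, 500 cells/well received pinned compound titrations and were incubated 72 h, 5% CO2. Viability was read by CellTiter-Glo; cytotoxic if AC50 < 10 uM and efficacy >50%.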
# [7] = Primary qHTS for inhibitors of nuclear receptor binding SET domain protein 2 (NSD2) in an isogenic RCH-ACV NSD2 p.E1099K mutant (9B) (AID 1645876); note: potency is the fitted concentration of half-maximal effect; nearly all actives have a fitted effect of over 70% in size
# [8] = Primary qHTS for inhibitors of nuclear receptor binding SET domain protein 2 (NSD2) in an RCH-ACV wild type WT cells (2C) (AID 1645877); note: potency is the fitted concentration of half-maximal effect; nearly all actives have a fitted effect of over 70% in size
# [9] = target: Glutathione peroxidase 1 (Homo sapiens) (UniProt P07203); test: Primary qHTS Assay for Inhibitors of Recombinant Selenoprotein Glutathione Peroxidase 1 (GPX1) (AID 1845191); note: nearly all actives have a fitted effect of over 65% in size
# Sequence of Glutathione peroxidase 1 (Homo sapiens) (P07203 whole entry, looked up): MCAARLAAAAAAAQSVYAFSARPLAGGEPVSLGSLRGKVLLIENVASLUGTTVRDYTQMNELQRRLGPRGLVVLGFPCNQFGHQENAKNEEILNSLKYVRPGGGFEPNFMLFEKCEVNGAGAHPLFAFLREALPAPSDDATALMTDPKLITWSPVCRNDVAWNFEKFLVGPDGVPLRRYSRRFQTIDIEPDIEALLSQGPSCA
# Summary of the method: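 GR-coupled readout: NADPH consumption tracked by fluorescence, ex 340/em 450 nm, at t=0 and after 15 min at RT. Final mix 10 nM GPX1, 1 mM GSH, 0.5 mM CHP, 0.5 mM NADPH, 100 nM GR, 0.01% BSA, following 30 min enzyme–compound preincubation.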
# [10] = target: Nuclear receptor subfamily 1 group I member 3 (Homo sapiens) (UniProt Q14994); test: Primary qHTS for antagonist of constitutive androstane receptor (CAR) against the NCATS DSHEA and TCM libraries (AID 1794836);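 note: HepG2 cells stably expressing hCAR with CYP2B6 luciferase reporter stimulated by CITCO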
# Sequence of Nuclear receptor subfamily 1 group I member 3 (Homo sapiens) (Q14994 whole entry, looked up): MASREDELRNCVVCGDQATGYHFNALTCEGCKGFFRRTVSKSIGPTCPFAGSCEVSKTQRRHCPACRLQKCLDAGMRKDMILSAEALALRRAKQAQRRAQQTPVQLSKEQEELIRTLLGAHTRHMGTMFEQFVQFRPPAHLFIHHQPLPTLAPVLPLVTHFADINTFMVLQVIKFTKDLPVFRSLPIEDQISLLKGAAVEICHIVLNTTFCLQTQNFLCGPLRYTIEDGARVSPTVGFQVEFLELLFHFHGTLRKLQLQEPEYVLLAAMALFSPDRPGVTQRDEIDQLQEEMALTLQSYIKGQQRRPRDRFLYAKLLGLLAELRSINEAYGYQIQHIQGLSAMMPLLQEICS
# Summary of the method: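 HepG2-CYP2B6-hCAR cells, attached 5 h, given compounds plus CITCO agonist […], incubated 24 h at 37 C. Luciferase luminescence read, multiplexed with CellTiter-Fluor viability (Ex/Em 405/540 nm).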
# [11] = qHTS for Inhibitors of the Functional Ribonucleoprotein Complex (vRNP) of Lassa (LASV) Arenavirus: LASV Primary Screen - GLuc reporter signal (AID 1347082; calls by dose curve; tested in HEK293 reporter line; note: nearly all actives have a fitted effect of over 60% in size)
smiles,measurement,setting,value
OC[C@H]1O[C@@H](Oc2cc(O)cc(/C=C/c3ccc(O)cc3)c2)[C@H](O)[C@@H](O)[C@@H]1O,Potency,[1],inactive
same,Potency,[2],inactive
same,Potency,CRL-7250,inactive
O=C([C@@H](Cc1cccc(C(F)(F)F)c1)NS(=O)(=O)c1cc(F)c2c(c1)CCNC2)N1CCCC1,Potency,[1],inactive
same,Potency,CRL-7250,inactive
Cc1c(F)cc(C(=O)NC2CC2)cc1-c1ccc(C(=O)NCC(C)(C)C)cn1,Potency,[1],inactive
same,"activity change, negative = inhibition",[2],-35.5%
same,Potency,CRL-7250,inactive
CCNCc1nc2c(N)nc3ccccc3c2n1CC(C)(C)O,Potency,[1],inactive
same,"activity change, negative = inhibition",[2],-33.4%
same,Potency,CRL-7250,inactive
Cc1cccc(Oc2cnc(=O)[nH]c2)c1,Potency,[1],inactive
same,"activity change, negative = inhibition",[2],-20%
same,Potency,CRL-7250,inactive
CCOC(=O)[C@H]1O[C@@H]1C(=O)N[C@@H](CC(C)C)C(=O)NCCC(C)C,Potency,[3],68.1 nM (active)
same,Potency,[1],inactive
same,Potency,CRL-7250,inactive
C#C[C@]1(OC(=O)CCCCCC)CC[C@H]2[C@@H]3CCC4=CC(=O)CC[C@@H]4[C@H]3CC[C@@]21C,max response,[4],-5.44% (inactive)
same,Potency,[5],20600 nM (active)
COC[C@@H]1OC(=O)/C(=C\N(C)CCCN(C)C)C2=C(O)C(=O)C3=C([C@@H](OC(C)=O)C[C@@]4(C)[C@@H]3CC[C@@H]4O)[C@@]21C,Potency,[6],13000 nM (active)
same,Potency,[7],2590 nM (active)
same,Potency,[8],2590 nM (active)
same,Potency,[9],inactive
CC(=O)C1=C(O)C=C2Oc3c(C(C)=O)c(O)c(C)c(O)c3[C@]2(C)C1=O,Potency,[10],inactive
same,Potency,CRL-7250,inactive
C=C1C(C)C2C(Cc3ccccc3)NC(=O)C23C(OC(C)=O)C=CC(C)(O)CC(C)CC=CC3C1O (stereo not given),Potency,[11],inactive
CC(C)(O)/C=C/C(=O)[C@](C)(O)[C@H]1[C@H](O)C[C@@]2(C)[C@@H]3CC=C4[C@@H](C=C(O)C(=O)C4(C)C)[C@]3(C)C(=O)C[C@]12C,Potency,[6],94.4 nM (active)
same,Potency,[5],237 nM (active)
same,Potency,[7],42.2 nM (active)
same,Potency,[8],37.6 nM (active)
